Columns and labels:
Assay in all cases: DAPPL (digital affinity profiling via proximity ligation, sequencing); 10 mM Tris-HCl pH 7.5, 50 mM NaCl, 1 mM DTT, 4% glycerol, room temperature, 30 min; GST-TFs on glutathione beads, 16-mer random dsDNA library, 0.1% formaldehyde crosslink after washing; high values mean tight binding
[1] = biological target: T1, FEV (Homo sapiens, UniProt Q99581 1-238); settings: protein: recombinant; tags: N-terminal GST; dsDNA, one strand shown
T1 sequence: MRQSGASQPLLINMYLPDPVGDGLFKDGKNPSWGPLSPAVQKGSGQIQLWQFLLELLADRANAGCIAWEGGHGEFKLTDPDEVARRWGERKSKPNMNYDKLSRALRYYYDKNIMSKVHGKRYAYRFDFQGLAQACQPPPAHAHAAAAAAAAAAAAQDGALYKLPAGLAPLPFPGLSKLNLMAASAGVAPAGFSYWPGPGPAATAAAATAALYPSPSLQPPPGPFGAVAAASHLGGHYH
Outline: (§1)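 Binding signal is each hexamer's read frequency for a factor divided by its frequency in the tag-only sample. The factors were GST-fused human transcription factors from yeast, captured on glutathione beads, DNA-barcoded and pooled with that sample. Pools were incubated with 200 nmole of a random double-stranded 16-mer DNA library in Tris/NaCl/DTT/glycerol buffer at room temperature for 30 min, then washed, crosslinked with 0.1% formaldehyde, proximity-ligated with BsaI/T4 ligase (1 h, 37 °C), PCR-amplified and sequenced on an Illumina NextSeq500.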

[2] = biological target: ETV5 (Homo sapiens, UniProt P41161 1-510); settings: protein: recombinant; tags: N-terminal GST; dsDNA, one strand shown
Chain of ETV5 (P41161 whole entry): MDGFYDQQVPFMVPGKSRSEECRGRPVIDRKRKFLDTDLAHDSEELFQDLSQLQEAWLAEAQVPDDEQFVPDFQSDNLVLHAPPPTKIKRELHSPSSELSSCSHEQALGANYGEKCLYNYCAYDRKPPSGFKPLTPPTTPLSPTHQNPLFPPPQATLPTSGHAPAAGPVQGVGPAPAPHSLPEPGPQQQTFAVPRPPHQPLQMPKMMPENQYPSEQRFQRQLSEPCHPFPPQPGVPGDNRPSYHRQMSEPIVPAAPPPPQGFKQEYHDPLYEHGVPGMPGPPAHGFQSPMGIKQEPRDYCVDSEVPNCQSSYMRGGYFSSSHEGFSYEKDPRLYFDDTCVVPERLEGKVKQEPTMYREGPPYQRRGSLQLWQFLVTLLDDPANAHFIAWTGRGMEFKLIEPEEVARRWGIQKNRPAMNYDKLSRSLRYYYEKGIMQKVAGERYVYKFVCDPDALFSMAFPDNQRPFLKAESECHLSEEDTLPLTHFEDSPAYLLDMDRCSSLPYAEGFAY
Outline: as §1

[3] = biological target: HSF1 (Homo sapiens, UniProt Q00613 1-529); settings: protein: recombinant; tags: N-terminal GST; chain copies: 3; dsDNA, one strand shown
Chain of HSF1 (Q00613 whole entry): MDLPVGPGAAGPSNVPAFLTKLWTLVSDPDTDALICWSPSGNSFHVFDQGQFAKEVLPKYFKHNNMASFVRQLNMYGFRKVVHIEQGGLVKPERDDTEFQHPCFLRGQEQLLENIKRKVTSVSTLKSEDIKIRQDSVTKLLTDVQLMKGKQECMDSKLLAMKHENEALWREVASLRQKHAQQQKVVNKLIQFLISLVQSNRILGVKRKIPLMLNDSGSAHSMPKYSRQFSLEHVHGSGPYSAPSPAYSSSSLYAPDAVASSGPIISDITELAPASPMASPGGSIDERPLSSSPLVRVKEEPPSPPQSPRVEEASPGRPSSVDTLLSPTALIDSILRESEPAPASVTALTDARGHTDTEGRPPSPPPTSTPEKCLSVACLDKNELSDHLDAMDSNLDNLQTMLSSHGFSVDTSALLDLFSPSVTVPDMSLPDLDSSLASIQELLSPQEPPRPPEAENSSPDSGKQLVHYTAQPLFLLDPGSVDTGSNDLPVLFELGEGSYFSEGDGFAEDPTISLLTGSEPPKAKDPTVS
Outline: as §1

[4] = biological target: T2, SPIC (Homo sapiens, UniProt Q8N5J4 1-248); settings: protein: recombinant; tags: N-terminal GST; dsDNA, one strand shown
T2 sequence: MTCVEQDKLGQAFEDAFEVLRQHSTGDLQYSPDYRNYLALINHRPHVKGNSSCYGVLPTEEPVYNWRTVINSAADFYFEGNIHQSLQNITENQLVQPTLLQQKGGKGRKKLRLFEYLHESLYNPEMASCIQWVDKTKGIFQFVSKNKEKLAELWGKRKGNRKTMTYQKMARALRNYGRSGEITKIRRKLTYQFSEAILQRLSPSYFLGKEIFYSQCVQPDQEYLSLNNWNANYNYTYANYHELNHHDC
Outline: as §1

[5] = biological target: ELF4 (Homo sapiens, UniProt Q99607 1-663); settings: protein: recombinant; tags: N-terminal GST; dsDNA, one strand shown
Chain of ELF4 (Q99607 whole entry): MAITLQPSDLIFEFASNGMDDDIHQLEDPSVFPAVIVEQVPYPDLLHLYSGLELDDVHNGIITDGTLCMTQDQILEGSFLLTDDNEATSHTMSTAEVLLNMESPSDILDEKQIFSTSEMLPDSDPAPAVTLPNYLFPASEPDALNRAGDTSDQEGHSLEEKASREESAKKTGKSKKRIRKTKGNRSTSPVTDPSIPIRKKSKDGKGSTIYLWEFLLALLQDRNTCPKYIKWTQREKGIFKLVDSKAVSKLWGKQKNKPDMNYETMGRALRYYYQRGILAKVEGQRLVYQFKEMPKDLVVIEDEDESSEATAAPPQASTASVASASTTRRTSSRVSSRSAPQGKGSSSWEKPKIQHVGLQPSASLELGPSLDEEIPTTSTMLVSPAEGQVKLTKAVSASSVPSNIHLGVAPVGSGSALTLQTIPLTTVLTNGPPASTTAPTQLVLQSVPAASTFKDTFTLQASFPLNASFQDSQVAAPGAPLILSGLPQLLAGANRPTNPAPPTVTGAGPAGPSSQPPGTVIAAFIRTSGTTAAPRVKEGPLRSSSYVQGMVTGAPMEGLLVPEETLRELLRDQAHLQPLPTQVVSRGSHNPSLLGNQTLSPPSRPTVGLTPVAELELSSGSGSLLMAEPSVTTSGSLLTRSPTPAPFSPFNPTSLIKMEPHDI
Outline: as §1

[6] = biological target: T3, ELK4 (Homo sapiens, UniProt P28324-2 1-405); settings: protein: recombinant; tags: N-terminal GST; dsDNA, one strand shown
T3 sequence: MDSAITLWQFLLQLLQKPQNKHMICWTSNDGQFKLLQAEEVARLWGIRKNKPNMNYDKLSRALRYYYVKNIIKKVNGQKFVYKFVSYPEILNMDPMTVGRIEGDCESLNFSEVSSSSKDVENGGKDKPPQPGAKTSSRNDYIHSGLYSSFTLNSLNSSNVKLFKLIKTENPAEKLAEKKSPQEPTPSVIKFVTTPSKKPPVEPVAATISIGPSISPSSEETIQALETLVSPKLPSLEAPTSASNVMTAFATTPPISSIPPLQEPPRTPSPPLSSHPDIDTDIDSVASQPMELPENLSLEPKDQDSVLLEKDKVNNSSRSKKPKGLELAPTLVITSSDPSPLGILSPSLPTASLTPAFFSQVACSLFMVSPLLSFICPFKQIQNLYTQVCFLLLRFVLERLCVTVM
Outline: as §1

[7] = biological target: T4, ETV2 (Homo sapiens, UniProt O00321 1-342); settings: protein: recombinant; tags: N-terminal GST; dsDNA, one strand shown
T4 sequence: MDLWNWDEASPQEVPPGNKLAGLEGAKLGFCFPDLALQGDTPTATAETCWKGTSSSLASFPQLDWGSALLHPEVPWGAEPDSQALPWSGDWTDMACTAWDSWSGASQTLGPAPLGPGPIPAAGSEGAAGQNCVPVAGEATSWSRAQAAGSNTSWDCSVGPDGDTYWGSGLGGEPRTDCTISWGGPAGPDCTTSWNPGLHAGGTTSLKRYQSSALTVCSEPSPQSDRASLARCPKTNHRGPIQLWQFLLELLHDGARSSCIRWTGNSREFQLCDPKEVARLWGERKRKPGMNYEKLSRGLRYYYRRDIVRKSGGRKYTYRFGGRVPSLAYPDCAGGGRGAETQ
Outline: as §1

[8] = biological target: CRX (Homo sapiens, UniProt O43186 1-299); settings: protein: recombinant; tags: N-terminal GST; dsDNA, one strand shown
Chain of CRX (O43186 whole entry): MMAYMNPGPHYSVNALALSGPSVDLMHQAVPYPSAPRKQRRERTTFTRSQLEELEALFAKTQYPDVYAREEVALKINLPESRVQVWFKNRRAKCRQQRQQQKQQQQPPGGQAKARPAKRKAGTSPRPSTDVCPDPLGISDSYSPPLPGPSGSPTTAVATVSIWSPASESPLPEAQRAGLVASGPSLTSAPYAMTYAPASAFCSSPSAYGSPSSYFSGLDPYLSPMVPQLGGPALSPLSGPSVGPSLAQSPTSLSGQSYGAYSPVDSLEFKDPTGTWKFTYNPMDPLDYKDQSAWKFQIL
Outline: as §1

[9] = biological target: ETV1 (Homo sapiens, UniProt P50549 1-477); settings: protein: recombinant; tags: N-terminal GST; dsDNA, one strand shown
Chain of ETV1 (P50549 whole entry): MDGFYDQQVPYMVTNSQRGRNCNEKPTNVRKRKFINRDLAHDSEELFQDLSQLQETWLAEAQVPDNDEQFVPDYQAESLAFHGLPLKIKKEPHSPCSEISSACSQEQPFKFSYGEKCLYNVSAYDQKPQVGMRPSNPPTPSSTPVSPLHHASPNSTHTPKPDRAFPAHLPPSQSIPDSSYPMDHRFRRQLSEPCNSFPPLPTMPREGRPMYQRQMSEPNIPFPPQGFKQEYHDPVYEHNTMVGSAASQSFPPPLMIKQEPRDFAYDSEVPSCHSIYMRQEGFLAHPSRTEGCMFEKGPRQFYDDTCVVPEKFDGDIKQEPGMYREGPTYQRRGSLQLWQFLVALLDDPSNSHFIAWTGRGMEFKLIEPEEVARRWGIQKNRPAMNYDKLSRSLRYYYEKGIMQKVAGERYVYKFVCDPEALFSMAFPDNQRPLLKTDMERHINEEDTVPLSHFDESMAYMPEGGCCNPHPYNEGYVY
Outline: as §1

[10] = biological target: T5, ERF (Homo sapiens, UniProt P50548 1-548); settings: protein: recombinant; tags: N-terminal GST; dsDNA, one strand shown
T5 sequence: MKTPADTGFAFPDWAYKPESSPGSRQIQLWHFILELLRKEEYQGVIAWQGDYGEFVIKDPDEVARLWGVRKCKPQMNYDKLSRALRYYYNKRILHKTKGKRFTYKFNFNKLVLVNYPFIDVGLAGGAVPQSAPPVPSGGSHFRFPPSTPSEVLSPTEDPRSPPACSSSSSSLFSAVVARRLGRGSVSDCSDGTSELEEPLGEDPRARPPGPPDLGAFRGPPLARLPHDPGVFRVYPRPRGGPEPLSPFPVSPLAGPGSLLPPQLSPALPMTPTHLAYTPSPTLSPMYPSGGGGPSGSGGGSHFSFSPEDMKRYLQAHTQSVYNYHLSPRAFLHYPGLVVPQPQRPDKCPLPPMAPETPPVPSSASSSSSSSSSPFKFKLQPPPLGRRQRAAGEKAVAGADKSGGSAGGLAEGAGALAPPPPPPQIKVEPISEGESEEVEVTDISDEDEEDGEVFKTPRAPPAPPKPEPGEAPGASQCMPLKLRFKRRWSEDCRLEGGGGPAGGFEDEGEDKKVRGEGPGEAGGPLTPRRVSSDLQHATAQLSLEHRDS
Outline: as §1

[11] = biological target: T6, ETS2 (Homo sapiens, UniProt P15036 1-469); settings: protein: recombinant; tags: N-terminal GST; dsDNA, one strand shown
T6 sequence: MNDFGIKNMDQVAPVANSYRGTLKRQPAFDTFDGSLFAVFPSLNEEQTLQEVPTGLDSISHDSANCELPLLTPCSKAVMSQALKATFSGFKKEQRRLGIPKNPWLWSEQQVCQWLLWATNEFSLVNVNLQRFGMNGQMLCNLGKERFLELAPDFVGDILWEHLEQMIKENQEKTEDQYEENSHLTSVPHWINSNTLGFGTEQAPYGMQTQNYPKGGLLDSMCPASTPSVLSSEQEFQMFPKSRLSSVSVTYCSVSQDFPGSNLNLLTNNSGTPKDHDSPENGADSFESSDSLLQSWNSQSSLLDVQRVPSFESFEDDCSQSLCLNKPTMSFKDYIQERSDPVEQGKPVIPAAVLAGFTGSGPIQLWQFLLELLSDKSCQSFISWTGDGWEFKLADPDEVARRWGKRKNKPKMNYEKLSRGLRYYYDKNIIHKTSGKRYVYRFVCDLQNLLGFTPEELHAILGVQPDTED
Outline: as §1

[12] = biological target: T7, ETV7 (Homo sapiens, UniProt Q9Y603 1-341); settings: protein: recombinant; tags: N-terminal GST; dsDNA, one strand shown
T7 sequence: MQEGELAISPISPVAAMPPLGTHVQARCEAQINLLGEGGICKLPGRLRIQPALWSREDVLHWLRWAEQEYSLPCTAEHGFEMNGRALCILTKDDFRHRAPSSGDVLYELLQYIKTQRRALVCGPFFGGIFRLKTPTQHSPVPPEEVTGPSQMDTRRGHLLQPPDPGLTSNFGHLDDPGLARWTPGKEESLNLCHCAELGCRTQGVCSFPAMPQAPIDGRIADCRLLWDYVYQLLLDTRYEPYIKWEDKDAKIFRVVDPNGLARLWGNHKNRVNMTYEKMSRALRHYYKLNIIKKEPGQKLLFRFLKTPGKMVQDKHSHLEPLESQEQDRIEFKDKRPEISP
Outline: as §1

[13] = biological target: T8, ELF5 (Homo sapiens, UniProt Q9UKW6-2 1-255); settings: protein: recombinant; tags: N-terminal GST; dsDNA, one strand shown
T8 sequence: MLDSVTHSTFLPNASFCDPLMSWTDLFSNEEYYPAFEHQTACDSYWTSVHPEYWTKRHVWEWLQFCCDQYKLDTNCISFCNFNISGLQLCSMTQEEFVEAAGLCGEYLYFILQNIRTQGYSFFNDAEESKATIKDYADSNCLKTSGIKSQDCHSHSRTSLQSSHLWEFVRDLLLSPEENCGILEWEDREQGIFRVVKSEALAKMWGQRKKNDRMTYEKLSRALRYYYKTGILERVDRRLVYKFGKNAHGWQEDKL
Outline: as §1

[14] = biological target: T9, ETV3L (Homo sapiens, UniProt Q6ZN32 1-361); settings: protein: recombinant; tags: N-terminal GST; dsDNA, one strand shown
T9 sequence: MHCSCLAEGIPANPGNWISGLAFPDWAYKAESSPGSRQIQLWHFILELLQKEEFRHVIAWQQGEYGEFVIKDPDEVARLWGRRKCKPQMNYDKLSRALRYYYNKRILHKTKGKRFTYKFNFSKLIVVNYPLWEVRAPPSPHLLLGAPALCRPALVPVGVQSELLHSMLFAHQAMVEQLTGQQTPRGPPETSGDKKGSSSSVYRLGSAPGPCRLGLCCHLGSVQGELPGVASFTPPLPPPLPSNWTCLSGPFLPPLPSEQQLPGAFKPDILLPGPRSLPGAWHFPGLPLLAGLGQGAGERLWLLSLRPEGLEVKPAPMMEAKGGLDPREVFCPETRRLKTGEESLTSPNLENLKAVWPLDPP
Outline: as §1

[15] = biological target: T10, ETV3 (Homo sapiens, UniProt P41162-2 1-143); settings: protein: recombinant; tags: N-terminal GST; dsDNA, one strand shown
T10 sequence: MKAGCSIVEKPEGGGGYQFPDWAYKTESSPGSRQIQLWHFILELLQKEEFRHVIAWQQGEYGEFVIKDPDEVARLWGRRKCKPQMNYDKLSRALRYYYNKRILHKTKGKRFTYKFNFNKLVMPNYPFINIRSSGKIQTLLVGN
Outline: as §1

[16] = biological target: ETV6 (Homo sapiens, UniProt P41212 1-452); settings: protein: recombinant; tags: N-terminal GST; dsDNA, one strand shown
Chain of ETV6 (P41212 whole entry): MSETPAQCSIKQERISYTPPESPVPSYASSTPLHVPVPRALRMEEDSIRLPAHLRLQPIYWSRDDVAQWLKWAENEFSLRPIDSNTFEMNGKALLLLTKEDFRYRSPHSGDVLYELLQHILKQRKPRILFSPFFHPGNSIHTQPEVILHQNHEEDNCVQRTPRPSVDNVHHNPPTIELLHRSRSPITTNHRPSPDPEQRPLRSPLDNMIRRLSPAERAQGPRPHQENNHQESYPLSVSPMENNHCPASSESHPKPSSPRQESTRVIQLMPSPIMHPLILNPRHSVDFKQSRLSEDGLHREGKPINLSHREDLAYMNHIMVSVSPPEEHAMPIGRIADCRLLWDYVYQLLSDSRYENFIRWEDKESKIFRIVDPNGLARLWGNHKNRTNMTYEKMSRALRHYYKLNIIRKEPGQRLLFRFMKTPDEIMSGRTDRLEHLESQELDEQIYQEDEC
Outline: as §1

Row | Sequence | binding signal [1] | binding signal [2] | binding signal [3] | binding signal [4] | binding signal [5] | binding signal [6] | binding signal [7] | binding signal [8] | binding signal [9] | binding signal [10] | binding signal [11] | binding signal [12] | binding signal [13] | binding signal [14] | binding signal [15] | binding signal [16]
1 | GTCTAA | 1.03 fold enrichment (6-mer frequency, TF over GST control) | 1.01 fold enrichment (6-mer frequency, TF over GST control) | 1.03 fold enrichment (6-mer frequency, TF over GST control) | 1.11 fold enrichment (6-mer frequency, TF over GST control) | 1.13 fold enrichment (6-mer frequency, TF over GST control) | 1.14 fold enrichment (6-mer frequency, TF over GST control) | 1.06 fold enrichment (6-mer frequency, TF over GST control) | 1.33 fold enrichment (6-mer frequency, TF over GST control) | 1.11 fold enrichment (6-mer frequency, TF over GST control) | 1.12 fold enrichment (6-mer frequency, TF over GST control) | 1.04 fold enrichment (6-mer frequency, TF over GST control) | 1.05 fold enrichment (6-mer frequency, TF over GST control) | 1.03 fold enrichment (6-mer frequency, TF over GST control) | – | – | –
2 | TTATCA | 1.06 fold enrichment (6-mer frequency, TF over GST control) | 1.05 fold enrichment (6-mer frequency, TF over GST control) | 1.44 fold enrichment (6-mer frequency, TF over GST control) | 1.12 fold enrichment (6-mer frequency, TF over GST control) | 1.08 fold enrichment (6-mer frequency, TF over GST control) | 1.2 fold enrichment (6-mer frequency, TF over GST control) | 1.13 fold enrichment (6-mer frequency, TF over GST control) | 2.19 fold enrichment (6-mer frequency, TF over GST control) | 1.06 fold enrichment (6-mer frequency, TF over GST control) | 1.14 fold enrichment (6-mer frequency, TF over GST control) | 1.04 fold enrichment (6-mer frequency, TF over GST control) | 1.03 fold enrichment (6-mer frequency, TF over GST control) | 1.07 fold enrichment (6-mer frequency, TF over GST control) | 1.15 fold enrichment (6-mer frequency, TF over GST control) | 1.09 fold enrichment (6-mer frequency, TF over GST control) | 1 fold enrichment (6-mer frequency, TF over GST control)
3 | GAAAGA | – | 1.04 fold enrichment (6-mer frequency, TF over GST control) | 1.4 fold enrichment (6-mer frequency, TF over GST control) | 1.05 fold enrichment (6-mer frequency, TF over GST control) | 1.07 fold enrichment (6-mer frequency, TF over GST control) | 1.01 fold enrichment (6-mer frequency, TF over GST control) | 1.07 fold enrichment (6-mer frequency, TF over GST control) | 1.01 fold enrichment (6-mer frequency, TF over GST control) | 1.03 fold enrichment (6-mer frequency, TF over GST control) | – | 1.02 fold enrichment (6-mer frequency, TF over GST control) | 1.1 fold enrichment (6-mer frequency, TF over GST control) | – | 1.03 fold enrichment (6-mer frequency, TF over GST control) | 1.01 fold enrichment (6-mer frequency, TF over GST control) | 1.09 fold enrichment (6-mer frequency, TF over GST control)

Source: PMC7862700, “An all-to-all approach to the identification of sequence-specific readers for epigenetic DNA modifications on cytosine”
